Experimental findings from ChEMBL document CHEMBL3988442, “University of Dundee, Small-Polar-MMV Screening Library” (2021) are described below.

The subject of the assay is Trypanosoma brucei. Kind of assay: Trypanosoma brucei 72 hour study. The arrangement: scale not given: in the data most compounds retested in dose-response had high values. Type of assay: functional, organism-based.

In all, about 66,000 compounds went through this assay and about 960 (1.5%) showed an effect of 50% or more. Shown is part of a subset that was picked to be rich in strong results.

Consider `COc1ccc(CN2CCCCC2c2n[nH]cc2-c2cc(C)no2)cc1.Cl` (stereo not drawn), for which the “Percent Effect” value (30.3 µM, […]) is given as 57.52%.

`CC(C)c1nc(CNC2CCN(S(C)(=O)=O)CC2)cs1`: the “Percent Effect” value (30.3 µM, […]) was -4.773%. As for `CC(C)Cn1ccc2c(NC(=O)c3n[nH]c4c3CCC4)cccc21`, under “30 µM, 30.03 µM”, the “Percent Effect” value is 8.967%. `CCc1nc(C2CCCN2C(=O)c2cc[nH]n2)no1` (stereo not drawn): the “Percent Effect” value runs as follows: (10 µM) -9.958%; (30.3 µM, […]) 8.971%. For the compound `O=C(NCc1ccco1)N1CCC(n2ccc(C(F)(F)F)n2)CC1`, under “30 µM, 30.03 µM”, the “Percent Effect” value is recorded as -15.14%. As for `O=C(O)C(F)(F)F.c1coc(CN2CC[C@H]3O[C@@H](COCC4CC4)CC[C@H]32)c1`, the “Percent Effect” value (30 µM, 30.03 µM) is listed as -38.88%.

In the case of `Cc1nc(CN2C(=O)CC[C@@H]3[C@H]2CCN3C2CCOCC2)cs1.O=C(O)C(F)(F)F`, the “Percent Effect” value (30 µM, 30.03 µM) is on record as -42.08%.

`CC(=O)N1CCC2(CC1)CCN(C(=O)c1cccc(C(F)(F)F)c1)C2`: the “Percent Effect” value (30 µM, 30.03 µM) is on record as 38.42%. Take `Cc1nccc(NCc2cncc3c2CCN(CC2CC2)C3)n1.Cl.Cl`: the “Percent Effect” value (30.3 µM, […]) is listed as -82.02%.

Regarding `COc1cccc(S(=O)(=O)CCN2CCN(CC(F)F)CC2)c1`, where the note is “30.3 µM, […]”, the “Percent Effect” value is 100.9%. As for `COc1cccc(S(=O)(=O)CCN2CCN(CCO)CC2)c1`, for the setting “30.3 µM, […]”, the “Percent Effect” value came out at 19.12%. The same measure, in the same setting: for `COCCN1CCN(CCS(=O)(=O)c2cccc(OC)c2)CC1` the value was -9.149%; for `O=C(NCC1CC1)[C@@H]1CCO[C@@H]2CCN(Cc3ccsc3)C[C@H]21.O=C(O)C(F)(F)F`, -183.8%. `O=C1CC(c2cccc(O)c2)c2c(c(C(=O)O)cn2-c2ccccc2)N1` (stereo not drawn): the “Percent Effect” value (30 µM, 30.03 µM) is 55.14%. Consider `O=C1CC(c2ccccc2)c2c(c(C(=O)O)cn2-c2ccccc2)N1` (stereo not drawn), for which the “Percent Effect” value (30 µM, 30.03 µM) is on record as -0.2399%. For `O=C1CC(c2ccc(O)cc2)c2c(c(C(=O)O)cn2-c2ccccc2)N1` (stereo not drawn), the “Percent Effect” value (30 µM, 30.03 µM) is -5.69%. On to `CC(=O)N1CCC2(CCN(C(=O)c3cccc(C(F)(F)F)c3)CC2)C1`, for which the “Percent Effect” value (30 µM, 30.03 µM) is on record as -21.66%.

Consider `Cc1ccc(NC(=O)Cn2cc(I)cn2)cc1C`, for which, for the setting “30 µM, 30.03 µM”, the “Percent Effect” value is reported as -62.87%. On to `CC(C)NC(=O)CCNC(=O)CCc1cc(Br)cs1`, for which the “Percent Effect” value (30 µM, 30.03 µM) is -16.2%.

For `COC(=O)CNC(=O)CCc1cc(Cl)cs1`, the “Percent Effect” value (30 µM, 30.03 µM) was determined as 30.07%. Take `CC(C)NC(=O)CCNC(=O)CCc1cc(Cl)cs1`: the “Percent Effect” value (30 µM, 30.03 µM) is listed as 67.45%.

In the case of `CC(C)CN1C(=O)C2(CCN(Cc3ccoc3)C2)c2ccccc21.O=C(O)C(F)(F)F` (stereo not drawn), where the note is “30.3 µM, […]”, the “Percent Effect” value is on record as -10.51%.

On to `Cc1ccc(CN2CCC3(C2)C(=O)N(CC(C)C)c2ccccc23)s1` (stereo not drawn), for which the “Percent Effect” value (30 µM, 30.03 µM) is -8.12%. Regarding `CC(C)CN1C(=O)C2(CCN(Cc3ccc(F)cc3)C2)c2ccccc21` (stereo not drawn), for the setting “30.3 µM, […]”, the “Percent Effect” value was 100.2%.

Turning to `COCCN1CCC2(CC1)CC(NC(=O)COC)c1ccccc1O2.O=C(O)C(F)(F)F` (stereo not drawn), the “Percent Effect” value (30.3 µM, […]) is given as -14.34%. Regarding `CN(C)C(=O)c1n[nH]c2c1CN(CC1CCC1)C2.O=C(O)C(F)(F)F.O=C(O)C(F)(F)F`, the “Percent Effect” value (30.3 µM, […]) was -41.36%. `CC(C)CC(=O)N1C[C@@H]2CCN(c3ncccn3)C[C@@H]2C1.O=C(O)C(F)(F)F`: the “Percent Effect” value (30.3 µM, […]) was -27.97%.

Turning to `Cc1cnc(C(=O)N2C[C@H]3CN(Cc4nccs4)C[C@H]3C2)cn1`, the “Percent Effect” value (30 µM, 30.03 µM) is recorded as -50.26%. Consider `O=C(N1CCCC1)N1Cc2nccn2CC(COc2cccnc2)C1.O=C(O)C(F)(F)F` (stereo not drawn), for which the “Percent Effect” value (30.3 µM, […]) is -5.824%. As for `CC1(C)CN(C(=O)NCCc2ccn(-c3ccccc3)n2)CCO1`, the “Percent Effect” value (30 µM, 30.03 µM) is on record as -25.69%. For `O=C(NCCc1ccn(-c2ccccc2)n1)N1CCSCC1`, the “Percent Effect” value (10 µM) was 92.88%. Turning to `O=C(NCCNc1ccccn1)N1CCSCC1`, the “Percent Effect” value (30 µM, 30.03 µM) is reported as -32.01%.

`O=C(NCc1nn(-c2ccccc2)c2c1CCC2)N1CCSCC1`: the “Percent Effect” value (30 µM, 30.03 µM) is recorded as -15.48%. As to `CCC(C(=O)NCCc1ccn(-c2ccccc2)n1)N1CCCC1=O` (stereo not drawn), the “Percent Effect” value (30 µM, 30.03 µM) is listed as -6.42%. As for `O=C(NCCc1ccn(-c2ccccc2)n1)N1CCC1`, the “Percent Effect” value (30 µM, 30.03 µM) came out at 105.4%. Take `O=C(O)C(F)(F)F.c1csc(CN2C[C@H](OCC3CCOCC3)[C@H]3COC[C@H]32)n1`: for the setting “30.3 µM, […]”, the “Percent Effect” value is -15.06%. `CS(=O)(=O)N1CC[C@H]2OCC[C@@]2(C(=O)NCCc2ccccn2)C1.O=C(O)C(F)(F)F`: where the note is “30.3 µM, […]”, the “Percent Effect” value is -43.43%.

Take `CC(C)(C)n1ncc(NCC(O)c2ccc(F)c(F)c2)c(Cl)c1=O` (stereo not drawn): under “30 µM, 30.03 µM”, the “Percent Effect” value is listed as -7.617%. Take `CN(Cc1ccccn1)C(=O)[C@H]1CO[C@H]2CCN(CC3CC3)C[C@H]2C1.O=C(O)C(F)(F)F.O=C(O)C(F)(F)F`: the “Percent Effect” value (30.3 µM, […]) is given as -96.69%. For the compound `CNc1ncccc1C(=O)N1CCc2c(nc(N)[nH]c2=O)C1`, where the note is “30 µM, 30.03 µM”, the “Percent Effect” value was -10.23%. With `O=C(O)C(F)(F)F.O=C(O)C(F)(F)F.c1cncc(CN2CCc3c(nnn3CC3CC3)C2COCC2CC2)c1` (stereo not drawn), the “Percent Effect” value (30 µM, 30.03 µM) turned out to be 26.56%. For the compound `O=C(Nc1ccccc1)C1=CC2(CCNCC2)c2ccccc21`, under “30.3 µM, […]”, the “Percent Effect” value was 93.57%.

Consider `CC(=O)N1CCC2(C=C(C(=O)NC3CC3)c3ccccc32)CC1`, for which the “Percent Effect” value (30.3 µM, […]) is listed as 3.653%. Regarding `O=C(C1=CC2(CCNCC2)c2ccccc21)N1CCCC1`, where the note is “30 µM, 30.03 µM”, the “Percent Effect” value was -13.07%. On to `CC(=O)N1CCCC(c2ccccn2)C1` (stereo not drawn), for which the “Percent Effect” value (30.3 µM, […]) is reported as -37.51%. Same read-out and setting: for `CC(=O)N1CCCC(c2ccc(Br)cn2)C1` (stereo not drawn) the value was 11.45%; for `CC(=O)N1CCCC(c2ccc(Cc3ccccc3)cn2)C1` (stereo not drawn), 98.95%.
